Most compounds without a hit are left out; they make up all but 4.7% or so of the library.
D3 ag: activates the human D3 dopamine receptor; P35462; D3R DiscoveRx beta-arrestin cells, luminescence, 90 min; max activation, %; 0.58% of 410,000 active; AID 652048; in the data active = max activation above about 30%; also: 0% is about no effect
Target sequence (P35462 whole entry, looked up): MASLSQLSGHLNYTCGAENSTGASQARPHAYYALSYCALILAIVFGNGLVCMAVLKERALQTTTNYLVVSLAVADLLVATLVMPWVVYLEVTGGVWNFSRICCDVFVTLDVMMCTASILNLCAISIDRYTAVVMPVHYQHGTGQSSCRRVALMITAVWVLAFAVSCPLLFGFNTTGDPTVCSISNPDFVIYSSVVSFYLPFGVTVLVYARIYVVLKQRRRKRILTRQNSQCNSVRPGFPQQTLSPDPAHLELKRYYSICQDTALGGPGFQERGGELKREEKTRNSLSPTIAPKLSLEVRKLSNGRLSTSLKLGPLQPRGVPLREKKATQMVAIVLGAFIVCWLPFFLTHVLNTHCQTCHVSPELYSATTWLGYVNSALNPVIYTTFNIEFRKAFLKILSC
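Agonist mode: compounds and dopamine controls were applied to plated cells for 90 min at 37 degrees C after an overnight attachment at 1500 cells/well. Luminescent read-out followed 30 - 60 minutes at room temperature with DiscoveRx detection reagent.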
D3 antag: blocks the human D3 dopamine receptor. P35462. D3R cells, DiscoveRx beta-arrestin luminescence, antagonist mode; active compounds read low. max response, negative = inhibition, %. 2.5% of 360,000 active; in the data active = max response below about -50%; inconclusive = no clear call, values can overlap the other calls; also: % is scaled to controls: 0 for no effect and ±100 for the full control effect
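Cells plated overnight at 1500 cells/well, then exposed to library compounds with dopamine controls for 90 minutes at 37 degrees C. DiscoveRx reagent added for 30–60 minutes at room temperature; luminescence read, quantitative HTS format.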
ATXN2 expr inh: inhibitors of ATXN2 expression; HEK-293 ATXN2-luciferase reporter, luminescence, 24 h; Potency, µM (doses to about 57 µM), inactives show at the top dose activity change, negative = inhibition, actives largely listed as inhibitors; 0.72% of 360,000 active; AID 1745845; also: potency is read from the fitted curve at half-maximal effect; % is scaled to controls: 0 for no effect and ±100 for the full control effect; nearly all actives have a fitted effect of over 55% in size
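qHTS (up to 57 uM final) was run with 24 h compound exposure of reporter cells at 37 °C. Each well was multiplexed: SteadyGlo luminescence measured ATXN2-luciferase expression after a fluorogenic Gly-Phe-AFC viability readout (25 uM final).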
TGFb inhibitor: inhibitors of TGF-b signaling. HepG2 CAGA-GFP TGF-b/SMAD3 reporter, GFP fluorescence, 18 h; TGF-beta stimulated, 500 pg/mL final. Potency, µM (top dose mostly 46.1 µM), for inactives: top-dose activity, negative = inhibition, actives largely listed as inhibitors. AID 588855. 1.2% of 410,000 active; also: potency is read from the fitted curve at half-maximal effect; % is scaled to controls: 0 for no effect and ±100 for the full control effect; nearly all actives have a fitted effect of over 65% in size
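HEPG2 CAGA-GFP reporter cells (1000/well, DMEM with 1% FBS) received compounds, then recombinant TGF-beta at 500 pg/mL final for 18 hours at 37 degrees C. Per-cell GFP summed per well was normalised to unstimulated and stimulated DMSO controls before curve fitting.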
S2 tox: viability counter-screen for ATXN expression inhibitors; S2 cells (HEK-293 line with an ATXN2-luciferase reporter) viability, CellTiter-Fluor protease fluorescence, 24 h; Potency, µM (series often up to 56.7 µM), actives largely listed as cytotoxic; 0.49% of 400,000 active; also: potency is read from the fitted curve at half-maximal effect; nearly all actives have a fitted effect of over 40% in size
HepG2 tox: kills HepG2 cells in TGF-b inhibitor counter-screen. HepG2 CAGA-GFP viability, ATP luminescence, 18 h. Potency, µM (doses to about 46.1 µM), for inactives: top-dose activity change, negative = cytotoxicity, hits mostly cytotoxic. 0.76% of 410,000 active; also: potency is read from the fitted curve at half-maximal effect
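CellTiter-Glo luminescence gave cytotoxicity after 18 hours at 37 degrees C. The cells were HepG2 CAGA-GFP in 1% FBS DMEM, stimulated with 500 pg/mL TGF-beta after compound addition. %Activity was normalised to no-cell wells (complete cell-killing) and DMSO (no toxicity), and curves were fitted and classified.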
Numbers without * were called inactive. Unless noted, calls follow the shape of the dose curve; as a rule, active = well fitted curve in the direction sought with a large enough effect; inconclusive = small, poorly fitted or top-dose-only effect, or another doubt; inactive = no such curve, though single readings can be large; an effect the other way counts as inactive or inconclusive.

For CCOC(=O)C1(C)C=C(Nc2ccc(C)cc2)C(=O)N1c1ccccc1 (configuration not stated) the results were D3 ag 5, ATXN2 expr inh 9%, TGFb inhibitor -12%, S2 tox inactive and HepG2 tox -6%.
COc1cccc(CNC(=O)c2c(OC)cc(=O)n3c2CCN(C(=O)c2cc(C)ccc2C)CC3)c1 was read as S2 tox inactive.
COc1ccc(-c2cn3nc(N4CCCC(C(=O)NCc5ccccc5Cl)C4)sc3n2)cc1 (configuration not stated) was read as D3 ag 4, TGFb inhibitor 0% and HepG2 tox 0%.
For CCc1ccc(Nc2cc(C)nc3nc(Cc4ccc(Cl)cc4)nn23)cc1 the results were D3 ag -1, ATXN2 expr inh inconclusive, TGFb inhibitor 13µM*, S2 tox inconclusive and HepG2 tox -77%.
Screening CCN(CC)CCSc1nc2ccccc2n1Cc1ccccc1 returned D3 ag -17, D3 antag -54*, ATXN2 expr inh inconclusive, TGFb inhibitor -1%, S2 tox inactive and HepG2 tox -21%.
Screening CCC1CCCN1Cn1cnc2c([nH]c3ccc(OC)cc32)c1=O (configuration not stated) returned D3 ag -8, D3 antag -73*, ATXN2 expr inh 6%, TGFb inhibitor -5%, S2 tox inactive and HepG2 tox -2%.
`CCN=c1scc(-c2ccc(F)cc2)n1/N=C/c1ccccn1` gave D3 ag -2, D3 antag -11, ATXN2 expr inh 38%, TGFb inhibitor 0% and HepG2 tox -2%.
For COC(=O)c1cnc(Nc2nc(C(N)c3ccccc3Cl)cs2)nc1C(F)(F)F (configuration not stated) the results were D3 ag 0, D3 antag -21, ATXN2 expr inh inconclusive, TGFb inhibitor 18µM*, S2 tox 25µM* and HepG2 tox -87%.
Screening Cc1cc(C(=O)COC(=O)c2ccccc2O)c(C)n1CC1CCCO1 (configuration not stated) returned D3 ag 9, D3 antag 8, ATXN2 expr inh 0.35µM*, TGFb inhibitor -7%, S2 tox inactive and HepG2 tox -3%.
CCNC(=O)c1c(NC(=O)c2nc(SCC)ncc2Cl)sc2c1CCCC2 was read as TGFb inhibitor 10% and HepG2 tox 11%.
For COc1ccccc1N1CCN(Cc2cccs2)CC1 the results were D3 ag -35, D3 antag -82*, ATXN2 expr inh -6%, TGFb inhibitor -5%, S2 tox inactive and HepG2 tox -4%.
`CCCCN(CCCC)c1ccc(C=Nc2ccc(/C=C/c3ccnc4ccccc34)cc2)cc1C` gave TGFb inhibitor -7% and HepG2 tox -27%.
`CCOC(=O)c1sc(N2C(=O)c3oc4ccc(F)cc4c(=O)c3C2c2ccc(O)cc2)nc1C` (configuration not stated) gave D3 ag 4, ATXN2 expr inh 0%, TGFb inhibitor -13%, S2 tox inactive and HepG2 tox 2%.
c1ccc(-n2cnnn2)cc1 was read as D3 ag -16.
For C/C(=N\O)[C@@H](C)NCC(C)(C)CN[C@H](C)/C(C)=N/O the results were ATXN2 expr inh -11% and S2 tox inactive.
O=C(c1cccnc1)C1CCCN(Cc2ccc3c(c2)CN(C(=O)c2cnccn2)CCO3)C1 (configuration not stated) was read as S2 tox inactive.
CNCc1nc(-c2ccc[nH]2)c2cc(Cl)ccc2n1 was read as TGFb inhibitor 1% and HepG2 tox -35%.
For CCOc1ccc(C(=O)c2cn(Cc3ccc(Cl)cc3)c3cc(OC)c(OC)cc3c2=O)cc1 the results were D3 ag -10, ATXN2 expr inh -7%, TGFb inhibitor inconclusive, S2 tox 16µM* and HepG2 tox -28%.
`CN(C(=O)COC(=O)c1ccccc1Nc1ccccc1)c1c(N)n(Cc2ccccc2)c(=O)[nH]c1=O` gave D3 ag -4, D3 antag 13, ATXN2 expr inh inconclusive, TGFb inhibitor inconclusive, S2 tox inactive and HepG2 tox 14%.
CC(C)OCCCN1C(=O)c2[nH]nc(-c3ccccc3O)c2C1c1ccccc1F (configuration not stated) was read as D3 ag 10, TGFb inhibitor 10µM* and HepG2 tox -47%.
`C=C1C(=O)O[C@@H]2[C@H]3O[C@]3(C)CC/C=C(\C)CC[C@@H]12` gave D3 ag -2, D3 antag inconclusive, ATXN2 expr inh 14%, TGFb inhibitor 13µM*, S2 tox inactive and HepG2 tox 13µM*.
COc1ccccc1N1CCN(CC(=O)Nc2cccc(F)c2)CC1 was read as D3 ag -25, D3 antag 0, ATXN2 expr inh -5%, TGFb inhibitor 0%, S2 tox inconclusive and HepG2 tox -1%.
For COc1ccccc1NS(=O)(=O)c1cc([N+](=O)[O-])ccc1N/N=C/c1c[nH]c2ccccc12 the results were D3 ag -15, D3 antag -88*, ATXN2 expr inh inconclusive, TGFb inhibitor -14%, S2 tox inconclusive and HepG2 tox -47%.
For Cn1c(=O)n(Cc2ccccc2)c2ccccc21 the results were D3 ag -7, D3 antag 17, ATXN2 expr inh -7%, TGFb inhibitor -4%, S2 tox inactive and HepG2 tox -21%.
CCc1ccc(C(c2ccc(CC)cc2)C(Cl)Cl)cc1 was read as D3 ag 0, D3 antag -110*, ATXN2 expr inh 0%, TGFb inhibitor 1%, S2 tox inactive and HepG2 tox -31%.
Screening Cc1cccc(-c2nnc(SCC(=O)NC3CCCCC3)o2)c1 returned D3 ag 0, ATXN2 expr inh 0%, TGFb inhibitor 2%, S2 tox inactive and HepG2 tox -15%.
`O=C1C(Cc2ccccc2)Nc2ncnc(N3CCN(c4ccccc4)CC3)c2N1Cc1ccc(Br)cc1` (configuration not stated) gave D3 ag -55, D3 antag -151*, ATXN2 expr inh 5%, TGFb inhibitor inconclusive, S2 tox inconclusive and HepG2 tox -2%.
CCC(c1nnnn1C1CCCC1)N(Cc1cccs1)Cc1cc2cc(C)ccc2[nH]c1=O (configuration not stated) was read as D3 ag -1, D3 antag 0, ATXN2 expr inh 32µM*, TGFb inhibitor 3%, S2 tox inconclusive and HepG2 tox -10%.

Compound activity deposited in PubChem by National Center for Advancing Translational Sciences (NCATS).
